This passage reports Inhibition results from ChEMBL document CHEMBL4513146, “CO-ADD screening of Karazin Kharkiv National University (Ukraine) compounds”.

What is called Inhibition is the relative decrease from the control value, in per cent.

Test [1] relates to Klebsiella pneumoniae. To be noted: Concentration 32 ug.mL-1;; ASSAY_TEST Inhibition of Bacterial Growth; detection method Absorption (OD600); MEDIA CAMHB; plate type 384well; NBS; CORNING #3640; time 18 hr.
Test [2] deals with Candida albicans. To be noted: Concentration 32 ug.mL-1; ASSAY_TEST Inhibition of Fungal Growth; detection method Absorption (OD530).
Test [3] has as its system Cryptococcus neoformans. To be noted: Concentration 32 ug.mL-1; ASSAY_TEST Inhibition of Fungal Growth; detection method Resazurin; Absorption (OD600-OD570); plate type 384well; NBS; CORNING #3640.

Entries with a potency or affinity are not part of this list.

With `O=C(Cn1nc2c(SC3CCCCC3)nccn2c1=O)N1CCN(c2ccc(F)cc2)CC1`, the Inhibition in test [1] is 10.98%; in test [2], 0.3%; in test [3], -4.89%.

For `CCC(Sc1nnc2c(=O)n(-c3cccc(OC)c3)ccn12)C(=O)Nc1cc(F)ccc1F` (centres undefined), the Inhibition in test [1] is reported as 2.62%; in test [2] it was 1.66%; in test [3] it was -8.66%.

`CCc1cccc(C)c1NC(=O)Cn1nc2ccc(SCc3ccc(Cl)cc3)nn2c1=O`: the Inhibition in test [1] was 2.49%; in test [2] it was 52.47%; in test [3], -13.19%.

For the molecule `COC(=O)c1ccc(NC(=O)Cn2nc3c4cc(-c5ccc(F)cc5)nn4ccn3c2=O)cc1`, the figures for the Inhibition in test [1], in test [2] and in test [3] were 11.64%, 3.5% and -12.29%, respectively.

On to `Cc1ccc(CNC(=O)CSc2nnc3c(=O)n(-c4ccccc4)ccn23)cc1`, for which the Inhibition was 13.24% in test [1], 3.44% in test [2] and -18.23% in test [3].

In the case of `O=C(Cn1nc2c3cc(F)ccc3ncn2c1=O)Nc1ccc2c(c1)OCO2`, the Inhibition in test [1] is 1.07%; in test [2], 3.33%; in test [3] it was -3.11%.

Consider `Cc1ccc(NC(=O)Cn2nc3c(Sc4ccccc4)nc4ccccc4n3c2=O)cc1C`, for which the figures for the Inhibition in test [1], in test [2] and in test [3] were 0.03%, 0.48% and -2.74%, respectively.

For `COc1ccccc1Cn1c(=O)c2sccc2n2c(=O)n(Cc3ccc(Br)cc3)nc12`, the Inhibition is recorded as 3.07% in test [1], -0.38% in test [2] and -8.06% in test [3].

With `COc1ccc(C)cc1NC(=O)Cn1nc2c3cc(-c4ccc(Cl)cc4)nn3ccn2c1=O`, the Inhibition in test [1] is on record as 15.75%; in test [2], -1.06%; in test [3] it was -27.09%.

With `CCc1ccccc1Sc1nccn2c(=O)n(CC(=O)Nc3ccc(OC)c(Cl)c3)nc12`, the Inhibition in test [1] was 5.33%; in test [2], 13.19%; in test [3], 0.67%.

On to `COC(=O)c1ccc(NC(=O)Cn2nc3c(Oc4cccc(OC)c4)nccn3c2=O)cc1`, for which the Inhibition is recorded as 5.51% in test [1], 12.96% in test [2] and -6.09% in test [3].

As to `Cc1ccc(-c2ccc3nnc(CCC(=O)NCc4ccc(C(F)(F)F)cc4)n3n2)cc1C`, the figures for the Inhibition in test [1], in test [2] and in test [3] were 11.76%, 2.25% and -1.58%, respectively.

With `C=Cc1ccc(CN(c2ccc3c(c2)OCO3)S(=O)(=O)c2ccc3nncn3c2)cc1`, the Inhibition in test [1] is on record as 11.26%; in test [2], 1.71%; in test [3] it was -6.68%.

As for `COc1ccc(NC(=O)Cn2nc3ccc(SCc4ccc(Cl)cc4)nn3c2=O)cc1OC`, the Inhibition in test [1] was -4.29%; in test [2] it was 32.62%; in test [3], -6.53%.

On to `CSc1cccc(NC(=O)Cn2nc3c(Oc4ccccc4C)nccn3c2=O)c1`, for which the Inhibition in test [1] was 7.38%; in test [2] it was -0.96%; in test [3] it was -9.56%.

In the case of `N#CCSc1nnc2c(=O)n(-c3ccc(Br)cc3)ccn12`, the figures for the Inhibition in test [1], in test [2] and in test [3] were 12.03%, 1.63% and -7.07%, respectively.

Regarding `O=c1c2nn(Cc3ccccc3F)c(=O)n2ccn1-c1ccccc1`, the values for the Inhibition in test [1], in test [2] and in test [3] were 4.89%, 1.22% and -10.1%, respectively.

Take `Cc1ccccc1CSc1nnc2c(=O)n(-c3ccc(Br)cc3)ccn12`: the Inhibition in test [1] is reported as 3.65%; in test [2], 15.24%; in test [3] it was -9.13%.

In the case of `Cc1ccc(Cl)cc1NC(=O)Cn1nc2c(SC3CCCCC3)nccn2c1=O`, the figures for the Inhibition in test [1], in test [2] and in test [3] were 10.4%, -0.14% and -28.24%, respectively.

As to `Cc1nnc2c(S(=O)(=O)N(Cc3cccc(Cl)c3)c3ccc(F)c(F)c3)cccn12`, the Inhibition is 3.16% in test [1], 2.06% in test [2] and -7.4% in test [3].

Regarding `Cc1ccc(C)c(NC(=O)Cn2nc3ccc(-c4ccccc4)nn3c2=O)c1`, the Inhibition in test [1] is given as 5.6%; in test [2] it was 1.64%; in test [3], -11.25%.

Turning to `O=C(CCc1nnc2c(N3CCCCC3)nc3ccccc3n12)NCc1ccccc1F`, the values for the Inhibition in test [1], in test [2] and in test [3] were 14.62%, 1.76% and -9.32%, respectively.

In the case of `Cc1ccc(-c2cc3c4nn(CC(=O)Nc5ccc6c(c5)OCCO6)c(=O)n4ccn3n2)cc1C`, the Inhibition in test [1] is given as 12.57%; in test [2] it was 1.55%; in test [3], -15.09%.

As to `Cc1ccc(Sc2nccn3c(=O)n(CC(=O)Nc4c(C)cc(C)cc4C)nc23)c(C)c1`, the Inhibition was 17.85% in test [1], -0.74% in test [2] and -21.38% in test [3].

With `O=C(Cn1nc2c(SCc3ccccc3)nccn2c1=O)NCc1ccccc1`, the Inhibition in test [1] is listed as -8.41%; in test [2], 20.32%; in test [3] it was -13.69%.

On to `CC(C)c1ccc(NC(=O)CSc2nc3ccccc3n3cnnc23)cc1`, for which the Inhibition is listed as 3.82% in test [1], 7.46% in test [2] and -15.4% in test [3].

With `O=C(Cn1nc2c(N3CCOCC3)nccn2c1=O)NCc1ccc(Cl)cc1`, the Inhibition in test [1] was 8.43%; in test [2] it was 3.53%; in test [3], -3.97%.

For `Cc1cc(C)cc(N(Cc2ccccc2F)S(=O)(=O)c2cccn3c(C)nnc23)c1`, the Inhibition in test [1] is on record as 2.04%; in test [2] it was 1.9%; in test [3], -4.5%.
